Source: ChEMBL document CHEMBL4513216, “Probing the Open Global Health Chemical Diversity Library for Multistage-Active Starting Points for Next-Generation Antimalarials” (ACS Infect Dis, 2020)
About 2,100 (3.2%) of roughly 65,000 compounds showed an effect of 50% or more. The median lay at about -52%. This excerpt belongs to a sample that is enriched for strong results.

These compounds were tested on Plasmodium falciparum (assay: Screen against P. falciparum Asexual Blood Stage (ABS), at 5uM). Settings: tested at 5 uM.
Type: functional, Dd2

SMILES | INHIBITION
Cc1noc(C)c1CN(C)C(=O)CN1CC(c2ccccc2)CC1=O (stereo not given) | -83.2%
O=C(Cc1cccc(F)c1)N1CCN2C[C@H](Oc3cncnc3)C[C@H]2C1 | -93.1%
Cc1nc(=O)c(CC(=O)N2C[C@H]3CC[C@@H](C2)N(CC2CCC2)C3)c[nH]1 | -30%
c1cnc(N2CCC3(COCCN(CC4CCOCC4)C3)C2)nc1 (stereo not given) | -26.6%
CN(CC1CCN(CCO)CC1)CC(O)c1ccc(F)c(F)c1 (stereo not given) | 76.5%
COCCNC(=O)[C@@]12CCO[C@@H]1CCN(Cc1cc(C)on1)C2 | -32%
CCc1cc(CN(C)C(=O)CN2CC(Cc3ccccc3)CC2=O)on1 (stereo not given) | -126%
CC(C)N1CCCC(C(=O)N2CCN(c3nsc4ccccc34)CC2)C1 (stereo not given) | 70.4%
Cc1ccc(CNC(CN2CCN(C)CC2)c2ccccc2)cc1 (stereo not given) | 79.5%
Cc1cccc(CN2C(=O)C[C@H]3[C@@H]2CCN3Cc2ccccn2)n1 | -22.5%
CNc1nc(C)cc(NCc2cc(C)cc3c(C)c(C)[nH]c23)n1 | 92.7%
CC[C@H]1CN2CC[C@H]1C[C@@H]2CNC(=O)NC1CCCCC1 | -27.6%
CNCC[C@H]1CC(C)(C)Oc2ccc(OC)cc21 | 73.8%
O=C(CC1CC1)N[C@@H]1CN(Cc2ccccn2)C[C@@H]2CCCO[C@@H]21 | -65.3%
CCN1CCN(c2ccc(F)cc2C(C)NCc2ccnn2C)CC1 (stereo not given) | 76.3%
CC(C)Cc1ncc2c(n1)CN(C(=O)c1ccc(CN3CCCC3)o1)C2 | 70.3%
CN(C)C(=O)N1CCCC2(CCN(Cc3ccncc3)C2)C1 (stereo not given) | -29.6%
NCCn1nc(C2CCN(Cc3ccccc3Cl)C2)c2nccnc21 (stereo not given) | 80.1%

SMILES | INHIBITION
O=C(CN1CCN(C(=O)Cc2ccc3c(c2)OCCO3)CC1)NC1CC1 | -148%
Cc1ccc(F)cc1CC(=O)N(CCN1CCOCC1)Cc1ccco1 | -12.9%
Cn1cc(C(=O)NCc2cncc3c2CCNC3)cn1 | -118%
CC(Cc1ccccc1Cl)NC(=O)Nc1cnn(CC(N)=O)c1 (stereo not given) | -20.1%
c1ccc(CN2CCC3(CC2)CCN(Cc2cccnc2)C3)nc1 | 21%
O=C(C1CCOCC1)N1CCC2(CCNCC2)C1 | -36.9%
CCC1=N[C@@]2(CC[C@@H]3CN(CC)C[C@@H]32)C(=O)N1C | -47.6%
CN1C(=O)C2(CCN(Cc3cccnc3)CC2)c2cccc(F)c21 | -61.4%
C[C@@H]1CN(C2CCOC2)C[C@]12CCN(c1cccnc1)C2=O (stereo not given in full) | -78.9%
CC(C)c1nn(C)c(Cl)c1CNCC(O)c1cccc(F)c1 (stereo not given) | 82.4%
CN(C)C(=O)c1ccc(-c2cccc3c2CCNC3)cc1 | -115%
CCc1cnc(N)nc1NC(C)c1ccc(C)c(C)c1 (stereo not given) | 73.8%
Cc1ccc(S(=O)(=O)N2C[C@@H]3CCN[C@@H]3C2)cc1 | 4.39%
O=C(c1nc(=O)[nH]c2ccccc12)N1CCCC2(CCNC2)C1 (stereo not given) | -74.6%
COc1ccc(C[C@H]2CN(Cc3ccoc3)CC[C@H]2OC)cc1 | 75.1%
c1cnc(N2CCO[C@H]3CN(CC4CC4)C[C@H]32)nc1 | 3.32%
O=c1[nH]ccn1CCCN1CC=C(c2cnn(-c3ccccc3)c2)CC1 | -235%
